Several values for one entry are separate records, joined by “and”; a condition that tells them apart may be missing. Identical values can stand only once. Some compounds were tested as several samples or in several runs, with calls that do not always agree. Activity calls are given as the source filed them. How the source made its calls: active means hit-call score of the fitted dose curve at least 0.9, where 1 is the maximum; inactive means score below 0.9.
Key:
[1] = read-out: Human Leukocyte Antigen - DR isotype (HLADR), HLA-DRA (gene 3122); assay: BSK_BE3C_HLADR: BioMAP Diversity Plus: BE3C Assay for Human Leukocyte Antigen - DR isotype (HLADR) Biomarker Activity (AID 2283032); settings: primary human bronchial epithelial cells; actives raise or lower the signal
Summary of the method: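 ELISA read-out of HLA-DR on human lung bronchial epithelial primary cells, measured 24 h post-dosing. Both increases and decreases were scored relative to DMSO vehicle.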

[2] = read-out: Interferon-gamma inducible Protein 10 (IP10), CXCL10 (gene 3627); assay: BSK_BE3C_IP10: BioMAP Diversity Plus: BE3C Assay for Interferon-gamma inducible Protein 10 (IP10) Biomarker Activity (AID 2283034); settings: primary human bronchial epithelial cells; actives raise or lower the signal
Summary of the method: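 Chemical is dosed onto human lung bronchial epithelial primary cells, cultures are incubated 24 h, and IP-10 is then quantified by ELISA. Gain or loss of signal is fitted in both directions relative to DMSO.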

[3] = read-out: Monokine induced gamma interferon (MIG), CXCL9 (gene 4283); assay: BSK_BE3C_MIG: BioMAP Diversity Plus: BE3C Assay for Monokine induced gamma interferon (MIG) Biomarker Activity (AID 2283035); settings: primary human bronchial epithelial cells; actives raise or lower the signal
Summary of the method: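 MIG level was determined by ELISA after 24 h chemical treatment of primary human bronchial epithelial cells. Values were fitted bidirectionally with DMSO as the negative control and activity baseline.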

[4] = read-out: Transforming growth factor beta 1 (TGFb1), TGFB1 (gene 7040); assay: BSK_BE3C_TGFb1: BioMAP Diversity Plus: BE3C Assay for Transforming growth factor beta 1 (TGFb1) Biomarker Activity (AID 2283036); settings: primary human bronchial epithelial cells; actives raise or lower the signal
Summary of the method: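 Primary human lung bronchial epithelial cells; compound exposure 24 h; TGF-b1 by ELISA; bidirectional fit, DMSO baseline. Parallel SRB total-protein staining for cytotoxicity.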

[5] = read-out: Plasminogen activator inhibitor-1 (PAI1), SERPINE1 (gene 5054); assay: BSK_BE3C_PAI1: BioMAP Diversity Plus: BE3C Assay for Plasminogen activator inhibitor-1 (PAI1) Biomarker Activity (AID 2283037); settings: primary human bronchial epithelial cells; actives raise or lower the signal
Summary of the method: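 Primary human lung bronchial epithelial cells; chemical dosing; 24 h; PAI-1 measured by ELISA; bidirectional fit referenced to DMSO as negative control.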

[6] = read-out: urokinase plasminogen activator (uPA), PLAU (gene 5328); assay: BSK_BE3C_uPA: BioMAP Diversity Plus: BE3C Assay for urokinase plasminogen activator (uPA) Biomarker Activity (AID 2283038); settings: primary human bronchial epithelial cells; actives raise or lower the signal
Summary of the method: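 ELISA read-out of uPA in human lung primary bronchial epithelial cultures, 24 h post-dosing. Gain or loss of signal fitted bidirectionally relative to DMSO baseline; cytotoxicity checked in parallel cultures via SRB total protein stain.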

[7] = read-out: Urokinase-type plasminogen activator receptor (uPAR), PLAUR (gene 5329); assay: BSK_BE3C_uPAR: BioMAP Diversity Plus: BE3C Assay for Urokinase-type plasminogen activator receptor (uPAR) Biomarker Activity (AID 2283039); settings: primary human bronchial epithelial cells; actives raise or lower the signal
Summary of the method: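 Human bronchial epithelial primary cells; chemical exposure 24 h; uPAR by ELISA; bidirectional fit vs DMSO control.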

[8] = read-out: Interleukin-6 (IL6), IL6 (gene 3569); assay: BSK_CASM3C_IL6: BioMAP Diversity Plus: CASM3C Assay for Interleukin-6 (IL6) Biomarker Activity for (AID 2283040); settings: primary human coronary artery smooth muscle cells; actives raise or lower the signal
[9] = read-out: Tissue plasminogen activator (tPA), PLAT (gene 5327); assay: BSK_BE3C_tPA: BioMAP Diversity Plus: BE3C Assay for Tissue plasminogen activator (tPA) Biomarker Activity (AID 2283041); settings: primary human bronchial epithelial cells; actives raise or lower the signal
Summary of the method: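 Primary human lung bronchial epithelial cultures receive test chemical; after 24 h, tPA is quantified by ELISA, and gain or loss of signal is fitted bidirectionally relative to DMSO baseline.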

[10] = read-out: Vascular cell adhesion molecule 1 (VCAM1), VCAM1 (gene 7412); assay: BSK_4H_VCAM1: BioMAP Diversity Plus: 4H Assay for Vascular cell adhesion molecule 1 (VCAM1) Biomarker Activity (AID 2283033); settings: primary human endothelial cells (HUVEC); actives raise or lower the signal
Summary of the method: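 ELISA read-out of VCAM-1 on human umbilical vein endothelium 24 hours after chemical dosing; gain or loss of signal was fitted relative to DMSO, with sulforhodamine B staining of parallel cultures flagging overt cytotoxicity.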

Measured: AC50

CC(C)(COC(=O)c1ccccc1)COC(=O)c1ccccc1
not listed: [10]
inactive: all other assays above

Cc1ccc(O)c(C(C)(C)C)c1
active: [1] 30.5 µM | [10] 30.5 µM | [2] 36.8 µM | [3] 35 µM | [6] 31.6 µM | [7] 20 µM | [8] 10.6 µM
inactive: [4] | [5] | [9]

C#C[C@]1(O)CC[C@H]2[C@@H]3CCC4=Cc5oncc5C[C@]4(C)[C@H]3CC[C@@]21C
active: [2] 31.2 µM
not listed: [10]
inactive: all other assays above

COC(=O)c1ccc(C)cc1
inactive: all assays above

C=C[Si](OCC)(OCC)OCC
inactive: all assays above

CC(=O)Nc1ccccc1O
not listed: [10]
inactive: all other assays above

Cc1ccc(Nc2ccc(O)c3c2C(=O)c2ccccc2C3=O)cc1
inactive: all assays above

O=C(O)c1ccc([N+](=O)[O-])cc1
not listed: [10]
inactive: all other assays above

C=C(C)C(=O)O[C@H]1C[C@@H]2CC[C@@]1(C)C2(C)C
active: [1] 20 µM | [10] 10.1 µM | [2] 33.2 µM | [3] 30.4 µM | [4] 26.4 µM | [5] 20 µM | [6] 20 µM | [7] 32.2 µM | [8] 13 µM | [9] 20 µM

Cc1cc(C2(c3cc(C)c(O)cc3C)OS(=O)(=O)c3ccccc32)c(C)cc1O
not listed: [4]
inactive: all other assays above

CC1CCC(C(C)CS)CC1S (stereo not given)
inactive: [4] | [5] | [6] | [9]
active: [1] 20 µM | [2] 30.7 µM | [3] 35.4 µM | [7] 20 µM | [8] 33.5 µM

O=C1CCCCCCCCCCCCCCO1
active: [1] 20 µM | [2] 12.6 µM | [4] 14.6 µM | [5] 20 µM | [6] 32.7 µM | [7] 20 µM | [8] 31.6 µM | [9] 12.7 µM
inactive: [3]

CC(C)c1ccc(C(C)C)cc1
active: [1] 30.8 µM | [2] 30.9 µM | [7] 20 µM | [8] 20 µM | [9] 23.3 µM
inactive: [3] | [4] | [5] | [6]

CCCCCCCCCCCCCCCCCC(=O)OCC(CC)CCCC (stereo not given)
active: [5] 0.25 µM
not listed: [10]
inactive: all other assays above

c1ccc2c(c1)c1cccc3ccc4cccc2c4c31
inactive: all assays above

CCCCC(CC)COCCC#N (stereo not given)
inactive: all assays above

O=C(O)c1cn(C2CC2)c2cc(N3CCNCC3)c(F)cc2c1=O
not listed: [10]
inactive: all other assays above

CCCCC(CC)COC(=O)/C=C\C(=O)OCC(CC)CCCC (stereo not given)
inactive: all assays above

Nc1cc([N+](=O)[O-])ccc1Cl
not listed: [10]
inactive: all other assays above

O=[N+]([O-])c1cc(C(F)(F)F)ccc1Cl
inactive: all assays above

CCc1c(C)cc(N)c(CC)c1N
not listed: [10]
inactive: all other assays above

CCn1c2ccccc2c2cc(N)ccc21
active: [1] 2.24 µM | [5] 3.97 µM | [9] 3.97 µM
not listed: [10]
inactive: all other assays above

N#Cc1ccc(CC(=NNC(=O)Nc2ccc(OC(F)(F)F)cc2)c2cccc(C(F)(F)F)c2)cc1
not listed: [10]
inactive: all other assays above

O=C(O)C[C@H](O)C[C@H](O)/C=C/c1c(C2CC2)nc2ccccc2c1-c1ccc(F)cc1
active: [1] 0.028 µM | [6] 1.7 µM | [8] 0.0041 µM | [9] 0.0843 µM
inactive: all other assays above

CC(=O)/C=C/C1=C(C)CCCC1(C)C
inactive: all assays above

BrC1CCC(Br)C(Br)CCC(Br)C(Br)CCC1Br (stereo not given)
active: [1] 1.49 µM | [2] 1.55 µM
not listed: [10]
inactive: all other assays above

O=C1OC2(c3cc(Br)c(O)c(Br)c3Oc3c2cc(Br)c(O)c3Br)c2c(Cl)c(Cl)c(Cl)c(Cl)c21
inactive: [8]
active: [1] 0.56 µM | [2] 0.818 µM | [3] 2.49 µM | [4] 0.587 µM | [5] 0.563 µM | [6] 0.736 µM | [7] 0.84 µM | [9] 0.744 µM

c1ccc2sc(SN(C3CCCCC3)C3CCCCC3)nc2c1
active: [2] 2.67 µM
not listed: [10]
inactive: all other assays above

CCCCCCCCCC=O
active: [1] 20 µM | [2] 20 µM
not listed: [10]
inactive: all other assays above

CC(C)Oc1ccccc1O
not listed: [10]
inactive: all other assays above

CCCCC/C=C/C=C/C=O
active: [1] 20 µM | [2] 28.4 µM | [3] 34.3 µM | [6] 31.3 µM
not listed: [10]
inactive: all other assays above

OC1OC[C@@H](O)[C@H](O)[C@H]1O (stereo not given in full)
not listed: [4] | [10]
inactive: all other assays above

Nc1cc([N+](=O)[O-])ccc1O
active: [5] 11.8 µM
inactive: [1] | [2] | [3] | [5] | [6] | [7] | [8] | [9]

CC(=O)OCCC(C)CC(C)(C)C (stereo not given)
not listed: [4] | [10]
inactive: all other assays above

COc1cc(C=O)ccc1OC(=O)C(C)C
not listed: [4] | [10]
inactive: all other assays above

CN(CCOc1ccc(CC2SC(=O)NC2=O)cc1)c1ccccn1 (stereo not given)
active: [1] 20 µM | [2] 11 µM | [5] 0.21 µM | [7] 3.97 µM
not listed: [10]
inactive: all other assays above

CC(=O)[C@H]1CC[C@H]2[C@@H]3CC=C4C[C@@H](O)CC[C@]4(C)[C@H]3CC[C@]12C
not listed: [4] | [10]
inactive: all other assays above

O=C=NC1CCC(CC2CCC(N=C=O)CC2)CC1 (stereo not given)
not listed: [10]
inactive: all other assays above

Cc1ccc2n[nH]nc2c1
not listed: [10]
inactive: all other assays above

CC[Si](OC(C)=O)(OC(C)=O)OC(C)=O
not listed: [4] | [10]
inactive: all other assays above

OC[C@H]1O[C@H](O[C@]2(CCl)O[C@H](CCl)[C@@H](O)[C@@H]2O)[C@H](O)[C@@H](O)[C@H]1Cl
not listed: [4] | [10]
inactive: all other assays above

O=P(c1ccccc1)(c1ccccc1)c1ccccc1
not listed: [10]
inactive: all other assays above

CCC(=O)OCc1ccccc1
not listed: [4] | [10]
inactive: all other assays above

NCCNCCN
not listed: [4] | [10]
inactive: all other assays above

CCCCCCCCC=O
not listed: [10]
inactive: all other assays above

CC1COc2ccccc2N1C(=O)C(Cl)Cl (stereo not given)
inactive: [3] | [4] | [7]
active: [1] 7.78 µM | [2] 12.2 µM | [5] 3.97 µM | [6] 0.016 µM | [8] 8.9 µM | [9] 3.04 µM

CC(=O)O[C@]1(C(C)=O)CC[C@H]2[C@@H]3C[C@H](C)C4=CC(=O)CC[C@]4(C)[C@H]3CC[C@@]21C
active: [1] 10 µM | [8] 0.0082 µM
not listed: [10]
inactive: all other assays above

C[C@H]1C[C@@H]2[C@H]([C@@H](O)C[C@@]3(C)[C@H]2CC[C@]3(O)C(=O)CO)[C@@]2(C)C=CC(=O)C=C12
active: [8] 352 nM and 321 nM
not listed: [4] | [10]
inactive: all other assays above

O=C(O)c1cn(-c2ccc(F)cc2)c2cc(N3CCNCC3)c(F)cc2c1=O
not listed: [10]
inactive: all other assays above

CNC[C@H](O)c1cccc(O)c1
not listed: [10]
inactive: all other assays above

C=CCOC(=O)CCC1CCCCC1
not listed: [4] | [10]
inactive: all other assays above
